Several values for one entry are separate records, joined by “and”; a condition that tells them apart may be missing. Equal entries are not always repeated. Compounds without any hit were thinned out: in the full panel of roughly 83,000, 20% have a hit.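 Compound tested at a single concentration for 48 hours in 96-well plates; a percent growth value below 10 was scored as active.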 Unmarked numbers belong to inactive results. Activity calls are given as the source filed them.

The test system of the first assay is OVCAR-4 ovarian. In words: NCI-60 one-dose screen, 48 h (100 = growth as untreated, 0 = no growth, -100 = all killed). As to conditions: 10 µM. Here is the method:
Growth inhibition of the OVCAR-4 human tumor cell line is measured as a screen for anti-cancer activity. Cells are grown in 96 well plates and exposed to the test compound for 48 hours. Compounds are tested at a single concentration, which is 10^-5 M for most compounds. The reported endpoint is percent growth (GI% or GIPRCNT), where numbers from 0 - 100% represent growth inhibition, and numbers from -100% - 0 represent cell death. For example, a value of 40 represents 60% growth inhibition. A value of 0 means no net growth occurred over the course of the experiment. A value of -40 indicates 40% of cells at the beginning of the experiment died by the end of the experiment. A value of -100 means all cells are dead at the end of the experiment.
NCI-60 Human Tumor Cell Lines Screen was performed using the standard one-dose NCI protocol, which is described in more detail at https://dtp.cancer.gov/discovery_development/nci-60/default.htm.
Compounds with GIPRCNT values below 10 were considered active. Activity score was based on GIPRCNT using the following formula: […]
Score is 0 for GIPRCNT values of 100 or above, 50 for GIPRCNT values of 0, and 100 for GIPRCNT values of -100.
For `COc1ccc(C(=O)/C=C/c2ccc(OCc3ccc(Cl)cc3)cc2)cc1OC`, the growth was 86%.
Still for that read-out and setting: to `CC(=O)/C=C/c1ccc(N(C)Cc2ccc(C(C)(C)C)cc2)cc1` belongs 85.2%.

Still in this assay, the particulars now being: 10 µM unless noted.
`CCCCC1COc2cccc3c2N1C=C/C3=C\C(=O)N(C)c1cccc(Cl)c1` (stereo not given): the growth is 72.8%.
On the same count and under the same terms, to `COc1ccc(Cl)cc1Nc1nc(C(F)(F)F)ccc1C(=O)N/N=C/c1ccc(N(C)C)cc1` belongs 87.1%; to `N#Cc1c(N)nnn1Cc1cc(=O)oc2ccc(O)cc12`, 110%.
With `C=C(C)[C@@H]1CC[C@]2(C)[C@H](CC(=O)N[C@H]3[C@@H]4C[C@](C)(C(=O)OC)CC[C@]4(C)CC[C@]32C)[C@@]1(C)CCC#N`, the growth was 76.7%.
Same read-out and setting: for `N=c1ccccn1CCO` the value was 122%.
The same measure, in the same setting: for `O=C(O)C1C2CCC1C(O)C2` (stereo not given) the value was 106% and 108%; for `C/C=C(/C)C(=O)O[C@@H]1CC(C)(C)CC2C34OC(=O)[C@@]21CC[C@@]3(C)[C@]1(C)CCC2C(C)(C)C(=O)CC[C@]2(C)C1C[C@@H]4Cl` (stereo not given in full), 96.2%; for `COc1ccc(CN2CCc3c(Cl)nc(N)nc3C2=O)c(OC)c1`, 15.2% [100 µM].
Regarding `Cc1ccc(Nc2nc(-c3cc(O)c(C)c(C)c3O)cs2)cc1`, the growth was 105%.
Still for that read-out and setting: to `S=c1nc(CS)[nH]c2ccccc12` belongs 94.3%; to `O=c1cc(N/N=C/c2ccc(F)cc2)c2cc(Cl)ccc2[nH]1`, 92.9%; to `C[N+]1=C(/C=C\C=C\c2ccccc2)C(C)(C)c2ccccc21`, 39.9%.
On the same count and under the same terms, to `CC1=C2[C@@H](CC1)[C@]1(C)O[C@@](C3CC3)(C[C@H]1OC(=O)CO)[C@H]2OC(=O)/C=C/c1ccccc1` belongs 110%.
As to `COc1cc(OC)cc(-c2ccc(-c3ccc(C(=N)N)cn3)s2)c1`, the growth is 28.4%.
On the same count and under the same terms, for `O=C(Nc1ccc2ccccc2c1)c1cc2ccccc2cc1O` the value was 82.9%; for `Cc1ccc(Cl)cc1N1CCN(C(=O)[C@@H]2C[C@@H]2c2ccc(F)cc2)CC1`, 85.9%; for `COCCOc1cc2ncnc(N3CCN(S(=O)(=O)c4ccccc4Cl)CC3)c2cc1OCCOC`, 102%.
The same measure, in the same setting: for `COc1ccc(C/C(C)=C(/c2ccc(OCCN3CCCCCC3)cc2)c2ccc(OC(=O)c3ccccc3)cc2)cc1` the value was 116%.
Same read-out and setting: to `COc1c(NC=O)c2c(c([N+](=O)[O-])c1OC)C(=O)OC2` belongs 103%; to `Cc1c(C(C)(C)O)cn2ncnc(Oc3ccc(NC(=O)Nc4ccc(Cl)c(C(F)(F)F)c4)cc3)c12`, 21%.
Consider `O=C(NCc1ccc(Cn2c(=O)sn(-c3ccc(Cl)cc3)c2=O)cc1)OCc1ccc2c(Cl)cc(Cl)c(O)c2n1`, for which the growth is 67.3%.
Same read-out and setting: for `CCCCn1c(C(=O)c2c[nH]c3ccccc23)n[nH]c1=S` the value was 92.4%; for `C=C(C)[C@@H]1CC[C@]2(C(=O)O)CC[C@]3(C)[C@H](CC[C@@H]4[C@@]5(C)CCC(N)C(C)(C)[C@@H]5CC[C@]43C)[C@@H]12` (stereo not given in full), 36.8%; for `C=C[C@]1(C)C=C2CC[C@@H]3C(C)(C)C(=O)CC[C@@]3(C)[C@@H]2CC1`, 102%.
With `CN1C(=O)/C(=C/c2ccc(C(=O)Nc3ncc(Cc4ccccc4Cl)s3)cc2)SC1=S`, the growth is 69.6%.
Same read-out and setting: to `COc1ccc(-c2ccc(-c3ccc(C(=N)N)cn3)s2)cc1Cl` belongs -82.8% (active).
On the same count and under the same terms, to `O=S(=O)(Nc1cc(Sc2cccc3cccnc23)c(O)c2ccccc12)c1ccc(F)cc1` belongs -99% (active); to `Nc1ccc(-c2ccc(N)c(Br)c2)cc1Br`, 75.5%; to `N#C/C(=C\c1ccc(Br)cc1)n1nnc2c(F)cccc21`, 14.1%.
On the same count and under the same terms, for `COc1cc(Cl)cc(-c2nn(C(=O)NS(=O)(=O)c3ccc(Cl)cc3)cc2-c2ccncc2)c1` the value was 16.5%; for `O=C(CCCCCCCCC(=O)N/N=C\c1ccccc1O)N/N=C\c1ccccc1O`, 15.9%; for `CC(=NCc1ccccc1)c1ccc(O)cc1O`, 101%.
For the compound `C=CCOc1ccc(/C=C2\SC(=S)N(CCc3ccc(O)cc3)C2=O)cc1`, the growth is 86.5%.
Turning to `C=C1C(=O)O[C@H]2[C@H]1CC/C(COC(=O)NCCCCNC(=O)OC/C1=C/CC[C@@]3(C)O[C@H]3[C@H]3OC(=O)C(=C)[C@@H]3CC1)=C\CC[C@@]1(C)O[C@@H]21`, the growth was 31.1%.
Still for that read-out and setting: to `CN(C)CCN1C(=O)c2c(c3c4ccccc4n4c3c3c2c2ccccc2n3C2CC(O)C(O)C4(C)O2)C1=O` (stereo not given) belongs 29.3%.
Same read-out and setting: for `COc1ccc(C2=C(CN)C(O)NC(=NCC(=O)c3ccc4ccccc4c3)N2)cc1` (stereo not given) the value was 107%.

The same assay, now with this note: 100 µM.
Regarding `COc1ccc(C(=O)/C=C/c2ccc(OCc3ccc(Cl)cc3)cc2)cc1OC`, the growth was -4.25% (active).
On the same count and under the same terms, to `CC(=O)/C=C/c1ccc(N(C)Cc2ccc(C(C)(C)C)cc2)cc1` belongs -68.9% (active).
